# Experimental data from publication PMC7862700, “An all-to-all approach to the identification of sequence-specific readers for epigenetic DNA modifications on cytosine”.
# What was measured:
# Experiment in all cases: DAPPL (digital affinity profiling via proximity ligation, sequencing); 10 mM Tris-HCl pH 7.5, 50 mM NaCl, 1 mM DTT, 4% glycerol, room temperature, 30 min; GST-TFs on glutathione beads, 16-mer random dsDNA library, 0.1% formaldehyde crosslink after washing; high values mean tight binding
# FLI1 = molecular target: T1, FLI1 (Homo sapiens, UniProt Q01543 1-452); conditions: protein: recombinant; tags: N-terminal GST; dsDNA, one strand shown
# T1 sequence: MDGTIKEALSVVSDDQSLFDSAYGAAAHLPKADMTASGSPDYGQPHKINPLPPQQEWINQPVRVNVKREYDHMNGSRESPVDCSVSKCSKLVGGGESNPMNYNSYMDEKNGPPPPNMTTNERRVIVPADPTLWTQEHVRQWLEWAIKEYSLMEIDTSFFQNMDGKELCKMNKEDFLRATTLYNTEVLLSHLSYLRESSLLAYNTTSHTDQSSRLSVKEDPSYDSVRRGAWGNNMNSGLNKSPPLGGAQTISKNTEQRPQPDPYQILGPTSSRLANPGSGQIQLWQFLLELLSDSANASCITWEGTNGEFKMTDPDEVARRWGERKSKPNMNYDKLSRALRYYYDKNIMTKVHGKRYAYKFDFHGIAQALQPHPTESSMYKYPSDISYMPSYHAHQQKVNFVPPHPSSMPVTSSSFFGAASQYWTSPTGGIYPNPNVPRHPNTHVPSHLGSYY
# Procedure, shortened: (§1)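 Human transcription factors fused to GST were expressed in yeast, captured on glutathione beads, given DNA barcodes and pooled with a GST-only negative control. Pools were incubated with 200 nmole of a 16-mer random double-stranded DNA library in Tris/NaCl/DTT/glycerol buffer at room temperature for 30 min. They were then washed, crosslinked with 0.1% formaldehyde, proximity-ligated (BsaI/T4 ligase, 1 h, 37 °C), PCR-amplified and sequenced on an Illumina NextSeq500. Binding signal is each 6-mer's read frequency for a factor divided by its frequency for the GST control.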
# ELK1 = molecular target: T2, ELK1 (Homo sapiens, UniProt P19419 1-428); conditions: protein: recombinant; tags: N-terminal GST; dsDNA, one strand shown
# T2 sequence: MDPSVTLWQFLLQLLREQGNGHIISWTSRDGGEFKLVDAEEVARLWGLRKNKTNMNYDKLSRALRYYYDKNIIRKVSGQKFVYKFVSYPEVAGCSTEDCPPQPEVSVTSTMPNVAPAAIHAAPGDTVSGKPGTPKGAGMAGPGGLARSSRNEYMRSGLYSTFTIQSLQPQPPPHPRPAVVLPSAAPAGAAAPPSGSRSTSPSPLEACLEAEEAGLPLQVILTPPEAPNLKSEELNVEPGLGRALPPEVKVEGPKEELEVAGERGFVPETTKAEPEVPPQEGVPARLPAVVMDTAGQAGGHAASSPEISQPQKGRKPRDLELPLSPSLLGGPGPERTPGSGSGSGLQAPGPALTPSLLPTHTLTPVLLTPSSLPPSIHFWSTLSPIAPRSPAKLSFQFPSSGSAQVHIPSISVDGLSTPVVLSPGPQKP
# Procedure, shortened: as §1
# GABPA = molecular target: T3, GABPA (Homo sapiens, UniProt Q06546 1-454); conditions: protein: recombinant; tags: N-terminal GST; dsDNA, one strand shown
# T3 sequence: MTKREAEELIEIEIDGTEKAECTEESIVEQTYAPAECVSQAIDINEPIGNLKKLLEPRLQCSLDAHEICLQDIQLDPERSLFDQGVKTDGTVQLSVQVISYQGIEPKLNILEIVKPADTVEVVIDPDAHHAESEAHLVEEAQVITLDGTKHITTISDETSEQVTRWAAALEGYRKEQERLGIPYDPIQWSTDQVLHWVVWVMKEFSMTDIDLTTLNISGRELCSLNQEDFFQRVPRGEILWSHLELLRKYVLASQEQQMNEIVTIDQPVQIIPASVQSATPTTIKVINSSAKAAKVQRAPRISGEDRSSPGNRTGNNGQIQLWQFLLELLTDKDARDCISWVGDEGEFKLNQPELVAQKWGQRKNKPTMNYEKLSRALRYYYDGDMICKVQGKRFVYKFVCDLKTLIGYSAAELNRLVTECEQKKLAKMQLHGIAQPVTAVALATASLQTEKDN
# Procedure, shortened: as §1
# ERG = molecular target: T4, ERG (Homo sapiens, UniProt P11308 1-479); conditions: protein: recombinant; tags: N-terminal GST; dsDNA, one strand shown
# T4 sequence: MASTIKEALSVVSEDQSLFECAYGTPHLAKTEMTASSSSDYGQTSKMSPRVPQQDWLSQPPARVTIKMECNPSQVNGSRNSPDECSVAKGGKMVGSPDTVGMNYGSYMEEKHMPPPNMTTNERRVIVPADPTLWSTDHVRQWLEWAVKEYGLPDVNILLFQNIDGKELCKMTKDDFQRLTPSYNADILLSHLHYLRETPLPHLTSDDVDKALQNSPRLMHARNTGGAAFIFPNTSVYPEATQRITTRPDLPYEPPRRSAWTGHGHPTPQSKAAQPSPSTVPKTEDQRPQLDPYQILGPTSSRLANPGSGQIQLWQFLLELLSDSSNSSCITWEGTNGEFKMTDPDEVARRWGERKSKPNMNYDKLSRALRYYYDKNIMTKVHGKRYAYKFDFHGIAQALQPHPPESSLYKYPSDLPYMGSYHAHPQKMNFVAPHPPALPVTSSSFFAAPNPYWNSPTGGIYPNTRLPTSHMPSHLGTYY
# Procedure, shortened: as §1
# ELF1 = ELF1 (Homo sapiens, UniProt P32519 1-619); conditions: protein: recombinant; tags: N-terminal GST; dsDNA, one strand shown
# ELF1, sequence (P32519 whole entry): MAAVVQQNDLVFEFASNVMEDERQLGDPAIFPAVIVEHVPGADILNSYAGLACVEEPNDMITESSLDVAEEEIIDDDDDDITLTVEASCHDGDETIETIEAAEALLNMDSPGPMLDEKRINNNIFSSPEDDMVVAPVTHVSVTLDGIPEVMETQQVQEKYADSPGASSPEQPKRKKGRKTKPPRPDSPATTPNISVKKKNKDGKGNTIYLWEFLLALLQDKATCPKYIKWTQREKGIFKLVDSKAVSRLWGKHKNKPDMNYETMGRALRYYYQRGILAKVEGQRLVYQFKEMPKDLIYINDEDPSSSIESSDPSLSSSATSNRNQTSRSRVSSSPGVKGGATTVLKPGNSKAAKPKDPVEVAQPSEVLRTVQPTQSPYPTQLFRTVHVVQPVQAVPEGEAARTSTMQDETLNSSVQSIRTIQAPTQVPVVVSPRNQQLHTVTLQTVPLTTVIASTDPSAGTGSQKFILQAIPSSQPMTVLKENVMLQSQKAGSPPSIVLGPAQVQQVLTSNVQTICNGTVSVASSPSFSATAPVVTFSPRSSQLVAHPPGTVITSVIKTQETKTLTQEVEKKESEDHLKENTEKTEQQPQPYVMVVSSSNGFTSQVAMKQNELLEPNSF
# Procedure, shortened: as §1
# EHF = molecular target: T5, EHF (Homo sapiens, UniProt Q9NZC4 1-300); conditions: protein: recombinant; tags: N-terminal GST; dsDNA, one strand shown
# T5 sequence: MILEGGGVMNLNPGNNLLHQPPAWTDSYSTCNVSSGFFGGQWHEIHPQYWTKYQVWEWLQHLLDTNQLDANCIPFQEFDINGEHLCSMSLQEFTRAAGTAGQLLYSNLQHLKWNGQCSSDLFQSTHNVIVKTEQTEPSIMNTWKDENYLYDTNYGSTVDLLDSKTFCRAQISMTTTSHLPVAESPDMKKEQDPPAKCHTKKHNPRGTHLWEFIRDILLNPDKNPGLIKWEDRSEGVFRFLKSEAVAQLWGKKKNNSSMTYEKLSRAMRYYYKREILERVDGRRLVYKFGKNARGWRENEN
# Procedure, shortened: as §1
# SPI1 = SPI1 (Homo sapiens, UniProt P17947 1-270); conditions: protein: recombinant; tags: N-terminal GST; dsDNA, one strand shown
# Procedure, shortened: as §1
# SPIB = SPIB (Homo sapiens, UniProt Q01892 1-262); conditions: protein: recombinant; tags: N-terminal GST; dsDNA, one strand shown
# SPIB, sequence (Q01892 whole entry): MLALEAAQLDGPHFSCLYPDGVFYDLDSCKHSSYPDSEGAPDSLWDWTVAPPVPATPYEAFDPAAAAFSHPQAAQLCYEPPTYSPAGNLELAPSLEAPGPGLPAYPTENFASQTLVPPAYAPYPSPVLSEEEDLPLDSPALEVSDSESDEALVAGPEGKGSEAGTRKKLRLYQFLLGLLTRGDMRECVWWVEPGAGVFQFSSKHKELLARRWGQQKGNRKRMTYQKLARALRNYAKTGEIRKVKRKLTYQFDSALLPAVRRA
# Procedure, shortened: as §1
# ELK3 = molecular target: T6, ELK3 (Homo sapiens, UniProt P41970 1-407); conditions: protein: recombinant; tags: N-terminal GST; dsDNA, one strand shown
# T6 sequence: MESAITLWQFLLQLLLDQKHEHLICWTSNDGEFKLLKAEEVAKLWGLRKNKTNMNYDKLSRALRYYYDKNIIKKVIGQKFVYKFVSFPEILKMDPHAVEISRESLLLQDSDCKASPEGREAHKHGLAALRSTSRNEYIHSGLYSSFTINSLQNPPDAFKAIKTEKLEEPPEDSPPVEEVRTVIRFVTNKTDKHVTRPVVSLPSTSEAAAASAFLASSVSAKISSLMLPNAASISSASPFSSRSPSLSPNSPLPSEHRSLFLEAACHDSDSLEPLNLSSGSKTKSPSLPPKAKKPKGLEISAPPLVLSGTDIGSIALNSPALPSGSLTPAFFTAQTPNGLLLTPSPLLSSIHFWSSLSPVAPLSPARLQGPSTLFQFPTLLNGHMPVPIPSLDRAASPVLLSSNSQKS
# Procedure, shortened: as §1
# FEV = molecular target: T7, FEV (Homo sapiens, UniProt Q99581 1-238); conditions: protein: recombinant; tags: N-terminal GST; dsDNA, one strand shown
# T7 sequence: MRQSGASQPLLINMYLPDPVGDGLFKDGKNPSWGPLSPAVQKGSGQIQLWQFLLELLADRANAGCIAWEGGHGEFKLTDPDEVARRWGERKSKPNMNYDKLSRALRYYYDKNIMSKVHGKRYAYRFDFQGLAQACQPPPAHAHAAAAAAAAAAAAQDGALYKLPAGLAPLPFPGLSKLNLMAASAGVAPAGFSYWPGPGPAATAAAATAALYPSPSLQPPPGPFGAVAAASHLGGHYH
# Procedure, shortened: as §1
# ETV5 = ETV5 (Homo sapiens, UniProt P41161 1-510); conditions: protein: recombinant; tags: N-terminal GST; dsDNA, one strand shown
# ETV5, sequence (P41161 whole entry): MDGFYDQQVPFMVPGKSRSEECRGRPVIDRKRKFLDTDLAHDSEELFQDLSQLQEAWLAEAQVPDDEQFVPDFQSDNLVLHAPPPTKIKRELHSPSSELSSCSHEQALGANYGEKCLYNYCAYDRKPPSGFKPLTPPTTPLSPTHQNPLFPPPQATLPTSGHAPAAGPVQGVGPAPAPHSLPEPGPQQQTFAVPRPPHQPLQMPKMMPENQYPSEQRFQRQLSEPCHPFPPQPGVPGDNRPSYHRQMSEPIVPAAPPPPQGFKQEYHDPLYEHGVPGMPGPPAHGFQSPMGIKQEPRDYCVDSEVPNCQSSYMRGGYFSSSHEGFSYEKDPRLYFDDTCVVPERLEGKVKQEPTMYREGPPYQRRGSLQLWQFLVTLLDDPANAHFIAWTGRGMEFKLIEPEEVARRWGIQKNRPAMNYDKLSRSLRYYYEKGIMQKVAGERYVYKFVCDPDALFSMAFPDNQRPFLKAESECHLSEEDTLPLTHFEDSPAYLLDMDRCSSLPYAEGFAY
# Procedure, shortened: as §1
# HSF1 = HSF1 (Homo sapiens, UniProt Q00613 1-529); conditions: protein: recombinant; tags: N-terminal GST; chain copies: 3; dsDNA, one strand shown
# HSF1, sequence (Q00613 whole entry): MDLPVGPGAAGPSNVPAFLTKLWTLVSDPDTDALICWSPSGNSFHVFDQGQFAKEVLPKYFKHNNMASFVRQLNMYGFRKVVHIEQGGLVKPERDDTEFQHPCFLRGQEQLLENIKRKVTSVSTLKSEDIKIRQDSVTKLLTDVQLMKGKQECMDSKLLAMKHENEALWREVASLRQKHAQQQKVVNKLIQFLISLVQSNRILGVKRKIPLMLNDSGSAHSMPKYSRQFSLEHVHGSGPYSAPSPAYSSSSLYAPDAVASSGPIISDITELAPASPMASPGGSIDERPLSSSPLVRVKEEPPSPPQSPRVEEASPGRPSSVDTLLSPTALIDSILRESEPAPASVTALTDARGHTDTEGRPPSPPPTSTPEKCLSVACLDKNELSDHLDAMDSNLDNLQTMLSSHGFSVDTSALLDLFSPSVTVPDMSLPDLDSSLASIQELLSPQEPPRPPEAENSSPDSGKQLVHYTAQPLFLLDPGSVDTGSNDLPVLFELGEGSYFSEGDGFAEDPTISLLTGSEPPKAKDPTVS
# Procedure, shortened: as §1
# SPIC = molecular target: T8, SPIC (Homo sapiens, UniProt Q8N5J4 1-248); conditions: protein: recombinant; tags: N-terminal GST; dsDNA, one strand shown
# T8 sequence: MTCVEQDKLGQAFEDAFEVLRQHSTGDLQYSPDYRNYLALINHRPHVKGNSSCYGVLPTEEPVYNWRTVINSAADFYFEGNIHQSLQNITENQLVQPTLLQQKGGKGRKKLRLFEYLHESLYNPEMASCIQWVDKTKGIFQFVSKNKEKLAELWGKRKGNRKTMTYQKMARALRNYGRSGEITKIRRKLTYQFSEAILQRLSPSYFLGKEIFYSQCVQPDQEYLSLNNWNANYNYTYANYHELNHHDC
# Procedure, shortened: as §1
# ELF4 = ELF4 (Homo sapiens, UniProt Q99607 1-663); conditions: protein: recombinant; tags: N-terminal GST; dsDNA, one strand shown
# ELF4, sequence (Q99607 whole entry): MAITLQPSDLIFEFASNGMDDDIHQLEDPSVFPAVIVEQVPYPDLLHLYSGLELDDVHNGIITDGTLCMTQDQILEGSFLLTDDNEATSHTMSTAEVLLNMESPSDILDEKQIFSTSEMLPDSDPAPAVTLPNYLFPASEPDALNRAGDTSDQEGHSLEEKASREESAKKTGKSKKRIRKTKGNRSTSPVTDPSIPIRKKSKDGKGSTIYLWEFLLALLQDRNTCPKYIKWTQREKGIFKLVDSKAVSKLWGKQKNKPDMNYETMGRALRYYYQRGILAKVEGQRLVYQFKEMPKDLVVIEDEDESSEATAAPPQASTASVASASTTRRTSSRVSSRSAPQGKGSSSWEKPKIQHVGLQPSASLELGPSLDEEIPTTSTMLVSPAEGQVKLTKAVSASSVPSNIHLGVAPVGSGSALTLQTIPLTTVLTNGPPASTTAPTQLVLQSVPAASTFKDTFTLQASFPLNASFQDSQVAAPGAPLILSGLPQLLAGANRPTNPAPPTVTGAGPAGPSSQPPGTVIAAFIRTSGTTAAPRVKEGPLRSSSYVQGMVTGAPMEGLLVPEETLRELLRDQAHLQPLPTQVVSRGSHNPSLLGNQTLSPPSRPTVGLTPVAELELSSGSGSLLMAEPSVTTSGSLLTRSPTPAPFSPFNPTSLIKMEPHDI
# Procedure, shortened: as §1
# ELK4 = molecular target: T9, ELK4 (Homo sapiens, UniProt P28324-2 1-405); conditions: protein: recombinant; tags: N-terminal GST; dsDNA, one strand shown
# T9 sequence: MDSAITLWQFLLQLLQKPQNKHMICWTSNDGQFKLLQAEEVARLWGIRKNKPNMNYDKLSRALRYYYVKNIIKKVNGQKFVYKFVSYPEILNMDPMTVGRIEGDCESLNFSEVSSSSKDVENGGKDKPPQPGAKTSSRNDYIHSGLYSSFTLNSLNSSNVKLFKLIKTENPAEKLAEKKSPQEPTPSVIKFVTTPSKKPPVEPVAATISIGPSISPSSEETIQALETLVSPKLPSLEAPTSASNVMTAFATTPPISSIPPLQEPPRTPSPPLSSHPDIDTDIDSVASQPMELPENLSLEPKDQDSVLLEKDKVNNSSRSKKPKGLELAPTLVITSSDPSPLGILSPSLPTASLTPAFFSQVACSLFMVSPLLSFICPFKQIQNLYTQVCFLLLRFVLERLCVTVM
# Procedure, shortened: as §1
# ETV2 = molecular target: T10, ETV2 (Homo sapiens, UniProt O00321 1-342); conditions: protein: recombinant; tags: N-terminal GST; dsDNA, one strand shown
# T10 sequence: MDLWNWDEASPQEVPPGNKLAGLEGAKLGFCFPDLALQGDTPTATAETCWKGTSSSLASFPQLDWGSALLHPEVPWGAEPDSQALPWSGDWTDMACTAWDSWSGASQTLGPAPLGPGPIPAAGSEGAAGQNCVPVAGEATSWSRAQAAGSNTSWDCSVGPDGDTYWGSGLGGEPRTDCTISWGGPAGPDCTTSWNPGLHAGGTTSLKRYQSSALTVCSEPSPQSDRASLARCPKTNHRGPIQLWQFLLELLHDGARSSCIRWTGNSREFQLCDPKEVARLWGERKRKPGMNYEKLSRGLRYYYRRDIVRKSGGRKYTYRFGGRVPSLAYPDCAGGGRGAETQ
# Procedure, shortened: as §1
# ELF3 = molecular target: T11, ELF3 (Homo sapiens, UniProt P78545 1-371); conditions: protein: recombinant; tags: N-terminal GST; dsDNA, one strand shown
# T11 sequence: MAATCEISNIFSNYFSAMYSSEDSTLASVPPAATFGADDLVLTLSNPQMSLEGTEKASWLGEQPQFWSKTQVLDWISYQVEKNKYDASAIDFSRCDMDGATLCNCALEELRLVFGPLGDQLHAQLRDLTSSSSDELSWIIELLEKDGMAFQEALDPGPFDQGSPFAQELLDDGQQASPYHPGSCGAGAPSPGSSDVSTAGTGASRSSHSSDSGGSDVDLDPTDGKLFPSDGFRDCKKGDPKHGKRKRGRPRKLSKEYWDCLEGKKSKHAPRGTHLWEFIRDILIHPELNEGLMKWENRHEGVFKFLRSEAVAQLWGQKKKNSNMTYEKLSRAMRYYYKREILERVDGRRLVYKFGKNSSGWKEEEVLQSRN
# Procedure, shortened: as §1
# CRX = CRX (Homo sapiens, UniProt O43186 1-299); conditions: protein: recombinant; tags: N-terminal GST; dsDNA, one strand shown
# CRX, sequence (O43186 whole entry): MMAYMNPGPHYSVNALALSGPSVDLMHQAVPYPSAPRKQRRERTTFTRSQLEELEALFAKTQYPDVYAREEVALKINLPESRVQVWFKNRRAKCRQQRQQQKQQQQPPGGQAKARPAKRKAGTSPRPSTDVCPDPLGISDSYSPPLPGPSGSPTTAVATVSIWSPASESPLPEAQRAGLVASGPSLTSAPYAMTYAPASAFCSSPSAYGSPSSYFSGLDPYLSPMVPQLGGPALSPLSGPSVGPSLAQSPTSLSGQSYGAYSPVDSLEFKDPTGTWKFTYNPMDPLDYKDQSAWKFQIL
# Procedure, shortened: as §1
# ETV1 = ETV1 (Homo sapiens, UniProt P50549 1-477); conditions: protein: recombinant; tags: N-terminal GST; dsDNA, one strand shown
# ETV1, sequence (P50549 whole entry): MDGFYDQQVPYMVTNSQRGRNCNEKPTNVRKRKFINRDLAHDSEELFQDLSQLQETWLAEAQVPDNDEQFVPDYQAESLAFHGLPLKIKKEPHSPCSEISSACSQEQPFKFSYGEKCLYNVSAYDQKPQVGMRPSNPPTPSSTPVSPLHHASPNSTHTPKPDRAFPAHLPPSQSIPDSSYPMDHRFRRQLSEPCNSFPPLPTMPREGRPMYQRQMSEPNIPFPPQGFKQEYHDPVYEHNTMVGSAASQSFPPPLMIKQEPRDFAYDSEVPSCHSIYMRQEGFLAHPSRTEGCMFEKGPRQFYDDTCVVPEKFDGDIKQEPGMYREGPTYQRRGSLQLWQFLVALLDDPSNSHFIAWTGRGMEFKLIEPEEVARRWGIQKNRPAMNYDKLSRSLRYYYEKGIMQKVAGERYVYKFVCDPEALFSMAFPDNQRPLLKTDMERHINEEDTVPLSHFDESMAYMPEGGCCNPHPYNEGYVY
# Procedure, shortened: as §1
sequence,measurement,setting,value
ACATCT,binding signal,FLI1,"1.39 fold enrichment (6-mer frequency, TF over GST control)"
same,binding signal,ELK1,"1.35 fold enrichment (6-mer frequency, TF over GST control)"
same,binding signal,GABPA,"1.35 fold enrichment (6-mer frequency, TF over GST control)"
same,binding signal,ERG,"1.34 fold enrichment (6-mer frequency, TF over GST control)"
same,binding signal,ELF1,"1.38 fold enrichment (6-mer frequency, TF over GST control)"
same,binding signal,EHF,"1.3 fold enrichment (6-mer frequency, TF over GST control)"
same,binding signal,SPI1,"1.4 fold enrichment (6-mer frequency, TF over GST control)"
same,binding signal,SPIB,"1.27 fold enrichment (6-mer frequency, TF over GST control)"
same,binding signal,ELK3,"1.44 fold enrichment (6-mer frequency, TF over GST control)"
same,binding signal,FEV,"1.29 fold enrichment (6-mer frequency, TF over GST control)"
same,binding signal,ETV5,"1.31 fold enrichment (6-mer frequency, TF over GST control)"
same,binding signal,HSF1,"1.36 fold enrichment (6-mer frequency, TF over GST control)"
same,binding signal,SPIC,"1.43 fold enrichment (6-mer frequency, TF over GST control)"
same,binding signal,ELF4,"1.29 fold enrichment (6-mer frequency, TF over GST control)"
same,binding signal,ELK4,"1.4 fold enrichment (6-mer frequency, TF over GST control)"
same,binding signal,ETV2,"1.29 fold enrichment (6-mer frequency, TF over GST control)"
same,binding signal,ELF3,"1.4 fold enrichment (6-mer frequency, TF over GST control)"
same,binding signal,CRX,"1.19 fold enrichment (6-mer frequency, TF over GST control)"
same,binding signal,ETV1,"1.32 fold enrichment (6-mer frequency, TF over GST control)"
